Only some compounds are listed: those with a hit (about 2.2% of all), similar ones and a draw of the others.
Mito fusion yeast: inhibitors of mitochondrial division or activators of mitochondrial fusion; S. cerevisiae fusion-defective mutant growth rescue, CellTiterGlo 48 h; Potency, µM (titrated, usually from 46.1 µM), for inactives: at the top dose growth rescue (activation), usual class: activators; AID 485298; hit rate 0.23% among 320,000; further: % of control where 0% means no effect; nearly all actives have a fitted effect of over 45% in size
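S. cerevisiae fusion-defective temperature-sensitive mutants (e.g. fzo1-1, mgm1-5) grown 48 h at 37C in YPEG (ethanol/glycerol non-fermentable) medium with 23 nl compound per well; growth rescue read as CellTiterGlo luminescence.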
aSyn yeast inh: rescues yeast growth from alpha-synuclein toxicity | Yeast expressing alpha-synuclein, growth rescue, BacTiter-Glo, 24 h | Potency, µM (top dose mostly 46.1 µM), inactives show at the highest dose growth rescue (activation), actives largely listed as activators | hit rate 0.14% among 370,000 | AID 652106; further: % of control where 0% means no effect; nearly all actives have a fitted effect of over 65% in size
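Screening used galactose-induced yeast with toxic alpha-synuclein levels, exposed to compound for 24 hr at 30 deg C. Cell growth, read with BacTiter-Glo luminescence, gave the measured signal.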
Abeta rescue: A-beta toxicity reversal in yeast; hit rate 0.063% among 410,000; yeast expressing A-beta42, growth rescue, OD600, 48 h; response scale: 0% DMSO, 100% iron-clioquinol control; AID 1347071; Potency, µM (titrated, usually from 46.1 µM), usual class: activators; further: nearly all actives have a fitted effect of over 55% in size
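Yeast growth medium received pinned compounds, then yeast cells expressing toxic A-beta were added; plates incubated at 30 C for 48 hr. Growth read as absorbance at 600 nm, normalized to DMSO and equimolar FeCl3 plus clioquinol controls.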
TDP43 rescue: inhibitors of TDP-43 toxicity in yeast | hit rate 1.8% among 410,000 | Potency, µM (top dose mostly 46.1 µM), without a hit: at the top dose growth rescue (activation), actives largely listed as activators | TDP-43 expressing yeast growth rescue, BacTiter-Glo, 24 h; further: % of control where 0% means no effect; nearly all actives have a fitted effect of over 50% in size
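Growth rescue of TDP-43-toxic yeast measured as ATP luminescence (BacTiter-Glo). Cells grown to mid-log in raffinose, induced in galactose at OD600=0.02, exposed to compound 24 hr at 30 deg C.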
FUS suppressor: FUS proteinopathy suppression in yeast. S. cerevisiae FUS-expressing, growth rescue, OD600, 24 h. Potency, µM (highest dose often 76.6 µM), usual class: activators. hit rate 0.24% among 390,000. AID 1347120;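 further: plate controls were DMSO vehicle for no effect and reference control for full effect; nearly all actives have a fitted effect of over 55% in size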
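Cultures pregrown in 2.5% raffinose medium are shifted to minimal medium containing 2% galactose to express toxic FUS. Compounds are tested at several concentrations. After 24hr at 30C, growth is quantified at 600 nm absorbance.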
* hit, by the source's call; i = inactive; ? = inconclusive; / = not tested or not shown; [ ] = remark or other dose. The call rests on the fitted dose curve; in most records, active means well fitted curve in the direction sought with a large enough effect; inconclusive means small, poorly fitted or top-dose-only effect, or another doubt; inactive means no such curve, though single readings can be large; an effect the other way counts as inactive or inconclusive. Potency means the concentration at half of the fitted maximal effect.

SMILES | Mito fusion yeast | aSyn yeast inh | Abeta rescue | TDP43 rescue | FUS suppressor
Cc1ccc(Nc2nc(Nc3ccc(Cl)cc3)nc(N3CCOCC3)n2)cc1 | / | 1% | / | / | /
CC(=O)NC(=S)Nc1cccc([N+](=O)[O-])c1 | -3% | 4% | i | ? | i
Cc1cccc(C)c1NC(=O)C1(C)CCC(=O)N1CCc1c[nH]c2ccccc12 (stereo not given) | / | -4% | i | 20% | i
Cc1oc(-c2cccc(Cl)c2)nc1CS(=O)(=O)CC(=O)NCc1ccccc1Cl | / | / | i | 14% | i
CCn1ncc(Cl)c1C(=O)NC(=S)Nc1ccccc1Br | 7% | -26% | i | 5.6µM* | i
CCn1cc(C(=O)NCc2ccco2)c(=O)c2cc(S(=O)(=O)N3CCCCCC3)ccc21 | 13% | -14% | i | -9% | ?
CC1(C)Cc2c(sc3nnn(Cc4ccc(Cl)cc4)c(=O)c23)CO1 | 24% | 10% | i | 13µM* | /
Cc1cccc(NC(=S)NCc2ccco2)n1 | 4% | 1% | 13µM* | ? | i
CCCCC(=O)N[C@H]1CC[C@@]23CCCN2C(=O)CCC[C@H]3[C@H]1C | / | / | / | / | i
CC1CCc2c(sc(N)c2C(N)=O)C1 (stereo not given) | 0% | 15% | i | -16% | 32µM*
CCCNC(=O)c1oc2ccc3c(c2c1C)C(=O)CC(C)(C)O3 | -1% | -2% | i | 14µM* | i
COc1ccc(/C=C/C(=O)Oc2ccc(C)c(C)c2)cc1OC | 15% | -16% | i | -15% | ?
COc1ccc(NS(=O)(=O)c2ccc(-c3cnc(C4CC4)o3)cc2)cc1Cl | / | / | i | 28% | ?
Cc1ccccc1OCc1nc(-c2cccnc2)no1 | 0% | 11% | i | 11µM* | i
Cc1nn2c(C)c(C(=O)NCCc3ccccc3)cnc2c1-c1ccccc1 | / | / | i | 18µM* | i
CC1CN(S(=O)(=O)c2cccc(-c3cn4ccccc4n3)c2)CC(C)O1 (stereo not given) | 2.8µM* | -5% | i | -19% | i
CC(=O)n1cc(N(C(=O)CCl)c2ccc(Cl)cc2)c2ccccc21 | -18% | 2% | i | 22µM* | i
CC(=O)c1cccc(NC(=O)c2cc3sc(Cl)cc3n2C)c1 | / | / | i | 13%[9.22 µM] | i
Cc1ccc2c(c1)cc1c(=O)n(CC(=O)NCCCc3ccccc3)nc(C)n12 | 7% | 5% | i | 14% | i
O=C(Oc1ccc(C(=S)N2CCOCC2)cc1)c1cccc(Cl)c1 | -3% | 24% | i | 13µM* | i
O=C(COC(=O)/C=C/c1ccco1)NCc1ccco1 | -3% | 6% | i | 3% | i
Cn1c(N)c(N=O)c(=O)n(C)c1=S | / | -2% | i | -26% | i
O=C(COc1ccc(Br)cc1)N(Cc1nnc(-c2ccccc2Cl)o1)C1CC1 | / | ? | i | 20µM* | ?
O=C(NNc1ccccc1F)c1cccs1 | / | 4% | / | / | /
O=C(COc1ccc(F)cc1)NCc1ccc2c(c1)CCN2C(=O)c1ccc(F)cc1 | / | / | i | 16% | i
SMILES | Mito fusion yeast | aSyn yeast inh | Abeta rescue | TDP43 rescue | FUS suppressor
CCOC(=O)C1CCN(S(=O)(=O)c2cn(C)c(C)n2)CC1 | -2% | 2% | i | -11% | i
Cc1c(N(C)S(=O)(=O)c2cc(C(=O)N3CCCC3)ccc2Cl)c(=O)n(-c2ccccc2)n1C | 3% | 3% | i | 8% | /
COc1ccc(C(C)(O)c2nc(-c3cccc(C#N)c3)cs2)cc1 (stereo not given) | / | ? | i | 7% | i
O=C(C1CC(=O)N(c2ccc3c(c2)OCCO3)C1)N1CCN(c2cccc(C(F)(F)F)c2)CC1 (stereo not given) | -18% | -3% | i | 21% | i
Cc1ccc(-c2cc(C(=O)NC3CCCCC3)no2)cc1 | 4% | 1% | i | -3% | i
O=c1c2ccccc2sn1-c1ccc(Cl)c(S(=O)(=O)N2CCOCC2)c1 | / | -81% | / | / | /
CCCCSc1nc(N)c(C#N)c(-c2cccs2)c1C#N | 4µM* | 6% | i | 16% | i
CCCCOc1ccc(CNC(=O)CCCN2C(=O)CSc3c2c(C)nn3-c2ccccc2)cc1 | / | / | i | 28µM* | ?
O=C(CSc1nccn1Cc1ccccc1)Nc1ccc2c(c1)OCCO2 | / | / | i | ? | i
Cc1ccccc1-c1ccc(CN2C(C)C(=O)N(Cc3cn(Cc4ccco4)nn3)CCS2(=O)=O)cc1 (stereo not given) | / | ? | i | 35µM* | ?
CC1(C(=O)OCC(=O)NCc2ccc(Cl)cc2)CC1(Cl)Cl (stereo not given) | / | 10% | i | 14µM* | /
O=C(CN1CCN(S(=O)(=O)c2cc(Cl)ccc2Cl)CC1)Nc1cccc(F)c1 | / | 9% | i | 35µM* | i
COc1cccc(N2CCN(C3CC(=O)N(c4ccc(C)c(Cl)c4)C3=O)CC2)c1 (stereo not given) | -14% | 8% | i | 9% | i
Nc1nc(SCC(=O)N2N=C3/C(=C\c4ccco4)CCCC3C2c2ccco2)n[nH]1 (stereo not given) | / | 10% | i | -8% | 32µM*
NCCN(Cc1ccc(Cl)c(Cl)c1)c1ccc(Br)cn1 | / | -25% | / | / | /
CCOc1ccc(C(C(=O)NC2CCCC2)N(CCCO)C(=O)c2ccc(-c3ccccc3)[nH]2)cc1 (stereo not given) | -1% | 0% | i | -13% | 35µM*
CC1CC(C)CN(C(=O)c2cc3ccccc3o2)C1 (stereo not given) | -1% | 2% | i | ? | i
COc1ccc(C(O)c2nc(-c3cccs3)cs2)cc1 (stereo not given) | / | 18% | i | 16µM* | i
CN(C(=O)C1=CC(c2ccc3c(c2)OCO3)=NS(=O)(=O)N1C)c1ccccc1 | / | / | i | 1% | i
COc1ccc(Nc2nc(N)nc(CSC(=S)N3CCN(c4ccccc4)CC3)n2)cc1 | ? | 11% | i | 18µM* | ?
O=C(O)c1cccc(S(=O)(=O)NCCc2ccccc2)c1 | 2% | 3% | i | 7% | i
CCOc1ccc(CCNC(=O)Cn2ccc3cc(S(=O)(=O)N4CCCCC4)ccc32)cc1 | / | / | i | 12% | 18µM*
CN(Cc1ccccc1)c1ccc(-c2nc(-c3ccccn3)no2)cc1[N+](=O)[O-] | / | / | i | 8% | i
COc1ccc(C2Nc3cccc4cccc(c34)N2)cc1 | -4% | -8% | i | ? | i
Cc1nc(NC(=S)Nc2ccccc2)sc1C | -9% | -1% | 11µM* | ? | i
CCc1nonc1NC(=O)COc1cc(C)c(Cl)c(C)c1 | 11µM* | -7% | i | -1% | i

Screening results (PubChem)
